Consider 51 compounds from ChEMBL document CHEMBL3988442, “University of Dundee, Small-Polar-MMV Screening Library” (2021).

The target of assay [1] is T1, Aspartate--tRNA(Asp/Asn) ligase (Mycobacterium tuberculosis (strain ATCC 25618 / H37Rv)) (UniProt P9WFW3). Further: in the data most compounds retested in dose-response had high values.
T1 sequence (whole entry): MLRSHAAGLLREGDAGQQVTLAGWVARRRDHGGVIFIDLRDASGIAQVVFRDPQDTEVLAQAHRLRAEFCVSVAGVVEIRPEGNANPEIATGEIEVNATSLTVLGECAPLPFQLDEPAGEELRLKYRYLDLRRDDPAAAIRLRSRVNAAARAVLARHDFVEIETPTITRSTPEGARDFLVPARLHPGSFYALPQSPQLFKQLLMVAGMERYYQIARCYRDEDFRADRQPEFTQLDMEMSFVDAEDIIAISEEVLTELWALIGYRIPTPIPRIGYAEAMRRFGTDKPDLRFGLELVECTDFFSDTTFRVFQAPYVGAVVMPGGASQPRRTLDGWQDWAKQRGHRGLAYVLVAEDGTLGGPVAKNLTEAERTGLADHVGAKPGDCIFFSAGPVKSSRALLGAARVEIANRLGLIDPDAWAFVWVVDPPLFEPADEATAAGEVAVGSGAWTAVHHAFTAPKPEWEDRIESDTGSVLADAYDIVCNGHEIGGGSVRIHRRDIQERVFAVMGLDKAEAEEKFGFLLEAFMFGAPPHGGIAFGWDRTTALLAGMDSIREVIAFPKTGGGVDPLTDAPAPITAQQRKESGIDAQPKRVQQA
As to the kind of experiment: Assay for Asp RNA synthetase-1 from Mycobacterium tuberculosis. Also noted: scale not given: direction of the effect not stated beside the values. The format is functional. The following applies: 30 µM.

Assay [2] addresses Shiga toxin 2 (Escherichia coli O157:H7) (UniProt P09385+P09386). Briefly: E. coli 0.157:H7 Shiga Toxin SOP - stx2 screening assay. The format is functional. Also noted: scale not given: direction of the effect not stated beside the values. To be noted: 30 µM.

Regarding `CC(C)c1cc(NC(=O)CN2CCc3c(nc(C(C)C)n3C)C2)on1`, the Percent Effect was -3.67% in assay [1] and -13.4% in assay [2].
`Cc1cc(C)n(CC(=O)N2CCC(NS(=O)(=O)c3ccccc3)CC2)n1`: the Percent Effect in assay [1] turned out to be 0.878%; in assay [2], 31.2%.
Turning to `CCNc1cc2c(nn1)CCN(C(=O)Cc1noc3ccccc13)C2`, the values for the Percent Effect in assay [1] and in assay [2] were -2.87% and 24.9%, respectively.
As to `CNC(=O)CS(=O)(=O)Cc1cc(Cl)c2c(c1)OCCCO2`, the Percent Effect in assay [1] came out at 0.857%; in assay [2] it was 0.921%.
For the compound `O=C(CCc1cscn1)NS(=O)(=O)c1ccc2c(c1)CCC2`, the Percent Effect in assay [1] is -2.03%; in assay [2], -1.33%.
Taken in the same sequence, the figures for `CSc1cc2c(cc1NC(=O)NCC(C)(C)C(N)=O)OCCO2` were 0.408% and -1.68%.
For `CN(Cc1nc(C2CC2)no1)C1CCCN(c2cccnn2)C1` (configuration not stated), in that order: -4.8% and 0.986%.
Taken in the same sequence, the figures for `COCC(=O)N1CCC(c2nc3ccc(-c4ccccc4)cn3n2)CC1` were -2.8% and -19.6%.
With `FC(F)(F)c1cccc(C2(CNCc3ccncc3)CCOCC2)c1`, the figures for the Percent Effect in assay [1] and in assay [2] were 2.66% and -27.1%, respectively.
For the compound `O=C(Cn1ccnc1)N1C[C@@H]2CC[C@H](Oc3ccccc3Cl)[C@@H]2C1`, the Percent Effect in assay [1] was -0.551%; in assay [2], 13.9%.
For `Cc1noc(Cl)c1CCC(=O)N1CCN(c2ncccn2)CC1`, in that order: -3.2% and 36%.
As to `CO[C@H]1CN(C(=O)c2ccc3oc(C)cc3c2)CC[C@@]12CCCO2`, the Percent Effect was determined as 1.12% in assay [1] and 7.39% in assay [2].
For `CCOc1ccc(-c2ccnc(CC)n2)cc1C(=O)O`, in that order: -3.09% and 0.242%.
Taken in the same sequence, the figures for `Cc1ccc(CNC(=O)CN2CCN(CC(O)c3ccco3)CC2)cc1` (configuration not stated) were -6.22% and -10.6%.
For `CCc1ccc(CCC(=O)N2CCOCC2c2ncon2)cc1` (configuration not stated), in that order: 2.77% and 20.7%.
On to `Cc1ncsc1C(=O)NC1CCN(CC(=O)N(C)C(C)(C)C#N)CC1`, for which the values for the Percent Effect in assay [1] and in assay [2] were -2.42% and 25.4%, respectively.
Taken in the same sequence, the figures for `CSC(C)C(=O)N1CCCN(Cc2cnn(C(C)C)c2)CC1` (configuration not stated) were -0.235% and 20.4%.
For `Cc1ccc(Nc2nccc(C3CCCN(CC(=O)N(C)C)C3)n2)nc1` (configuration not stated), in that order: -2.93% and -28.3%.
As for `O=C(c1ccccn1)N1C[C@@H]2CC[C@H](C1)N(C(=O)CCc1ccsc1)C2`, the results for the Percent Effect in assay [1] and in assay [2] were 0.446% and -55.7%, respectively.
For `COc1cccc2c1OCC(NC(=O)NC1CCN(C3CC3)CC1)C2` (configuration not stated), in that order: -3.21% and 3.63%.
Taken in the same sequence, the figures for `COCc1cc(NCCc2ccc(F)cc2)n2nccc2n1` were 4.6% and 4.14%.
Taken in the same sequence, the figures for `COc1ccc(C(CO)NC(=O)Nc2cccnc2)cc1` (configuration not stated) were -1.35% and -19.2%.
In the case of `Cc1cc(CNc2cc(Cl)ccc2Cl)no1`, the values for the Percent Effect in assay [1] and in assay [2] were -1.12% and 2.51%, respectively.
For `Cn1nccc1CNC(=O)Nc1cc(C(F)(F)F)c[nH]c1=O`, in that order: 0.5% and 21%.
For `CC(C)OCCN(Cc1cccc(O)c1)C1CCC(O)CC1` (configuration not stated), in that order: 3.29% and -13.5%.
Taken in the same sequence, the figures for `CN(Cc1cccc(F)c1)C(=O)CN1CCCCC1Cn1cncn1` (configuration not stated) were 5.47% and -9.64%.
Consider `CN(Cc1ccc(F)cc1)C(=O)NCc1nnc2n1CCCCC2`, for which the Percent Effect in assay [1] is -5.74%; in assay [2], -16.9%.
Take `Cc1cc(NCc2cccnc2)n2nc(C)cc2n1`: the Percent Effect in assay [1] is -2.06%; in assay [2] it was 13.8%.
For `O=C(CN(Cc1cccnc1)CC1CCCO1)Nc1ccc(F)cc1` (configuration not stated), in that order: 5.92% and -3.06%.
For `O=C(CO)N1C[C@H]2CC[C@@H]1CN(C1Cc3ccccc3C1)C2`, in that order: 7.69% and 11.7%.
For `CCOCCN1CCN(Cc2nc(C3CC3)no2)CC1CC` (configuration not stated), in that order: -4.28% and 9.42%.
`COc1ccccc1C1CNC(=O)c2nc(-c3ncc[nH]3)[nH]c2C1` (configuration not stated): the Percent Effect is 2.38% in assay [1] and -14.6% in assay [2].
For `CCN1CCN(C(=O)c2ccn(C)c(=O)c2)CC1`, in that order: 2.87% and -14.7%.
On to `CC(OCC(F)(F)F)C(=O)N1CCN(S(C)(=O)=O)CC1` (configuration not stated), for which the Percent Effect in assay [1] is -0.604%; in assay [2] it was -10.8%.
As to `CC(NC(=O)N1CCCN(Cc2cccs2)CC1)c1cccnc1` (configuration not stated), the results for the Percent Effect in assay [1] and in assay [2] were -7.21% and 15.3%, respectively.
On to `Cc1cccc(-c2noc(CN3CC(n4cc(C)cn4)C3)n2)c1`, for which the Percent Effect is -0.577% in assay [1] and -2.34% in assay [2].
For `Cc1ccc(CNC(=O)NCc2cccnc2N(C)C)s1`, in that order: -3.67% and 1.79%.
Taken in the same sequence, the figures for `CC(C)CN1CCC2(C=C(C(=O)N3CCCC3)c3ccccc32)CC1` were 0.582% and -8.02%.
Taken in the same sequence, the figures for `Cc1cnn(CC2CCCN2C(=O)Cc2n[nH]c3ccccc23)c1` (configuration not stated) were -2.71% and 12.2%.
In the case of `CCOCCNc1nc(C2CCCC2)nc2c1cnn2C`, the Percent Effect was 5.12% in assay [1] and 1.57% in assay [2].
For the compound `Cc1cc(C)nc(Nc2cc(C3CCCN(C)C3)nc(C)n2)n1` (configuration not stated), the Percent Effect in assay [1] is 0.64%; in assay [2] it was -0.428%.
Taken in the same sequence, the figures for `CO[C@H]1CCN(C(=O)Cc2ccccn2)[C@H]1Cc1ccncc1` were 3.54% and -1.46%.
Taken in the same sequence, the figures for `Cc1cccc(Nc2nccnc2C2CCCN2CC(=O)N(C)C)n1` (configuration not stated) were -7.13% and -29.9%.
With `O=C(c1ccccc1N1CCOCC1)N1CCCC(n2cccn2)C1` (configuration not stated), the Percent Effect in assay [1] is 0.062%; in assay [2] it was 19.5%.
For `Cc1nc(CN(C)C2CCN(Cc3sc(C)nc3C)C2)no1` (configuration not stated), in that order: 0.197% and -0.768%.
For `CNC(=O)[C@H]1C[C@@H]2CN(C(=O)c3cscn3)C[C@@H]2N1S(C)(=O)=O`, in that order: 2.65% and -4.53%.
Taken in the same sequence, the figures for `NC(=O)Nc1cccc(Oc2ccccn2)c1` were -2.58% and -11.9%.
`CC(=O)N1CC[C@H]2OCC[C@@]2(C(=O)NCc2ccco2)C1`: the Percent Effect in assay [1] was 0.379%; in assay [2], -17.2%.
For `COCCN(Cc1ccoc1)C(=O)c1ccccc1Cl`, in that order: 2.46% and 6.17%.
Take `CC(C)C(C(=O)N1CCC(N(C)c2cccnn2)CC1)n1cncn1` (configuration not stated): the Percent Effect is -3.21% in assay [1] and 11.4% in assay [2].
For `CC(=O)N(Cc1noc(C2CC2)n1)C1CCN(Cc2nccn2C)C1` (configuration not stated), in that order: -4.37% and 12.9%.
